In PubChem BioAssay AID1159580 (chemical genetic matrix, 2015):
Out of some 5,500 compounds screened, about 2,000 (36%) were called active. About 18% were inconclusive and are not listed. Cut-off read from the data, not from the text of the source: active = normalized growth mostly below about 0.91 (no sharp cut-off); inconclusive = no clear call, values can overlap the other calls; inactive = mostly above about 0.92. The list shows a part of the results.

Test: chemical genetic growth profiling, strain panel (AID 1159580);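 note: tested at 20 µM; growth read once vehicle control cultures reached saturation at 30 °C; 1 = growth at the plate median or of vehicle wells; lower values mean less growth of the strain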
Details: S. cerevisiae deletion strains, growth OD
[1] = locus YAL013W, strain DEP1, hits give low values
[2] = locus YGR078C, strain PAC10, hits give low values
[3] = locus YNL128W, strain TEP1, hits give low values
[4] = locus YNL322C, strain KRE1, hits give low values
[5] = locus YPL055C, strain LGE1, hits give low values

Measured: normalized growth

CC1=NN(c2cccc(S(N)(=O)=O)c2)C(=O)C1
inactive: [1] 1.01 | locus YBR229C, strain ROT2, hits give low values 1 | locus YDL101C, strain DUN1, hits give low values 1.03 | locus YDL134C, strain PPH21, hits give low values 0.978 | locus YDR150W, strain NUM1, hits give low values 0.985 | locus YEL061C, strain CIN8, hits give low values 1 | [2] 1 | locus YHR030C, strain SLT2, hits give low values 1.04 | locus YHR087W, strain rtc3, hits give low values 1.01 | locus YJR043C, strain POL32, hits give low values 0.999 | locus YJR075W, strain HOC1, hits give low values 1.03 | locus YKL190W, strain CNB1, hits give low values 0.985 | locus YLR039C, strain RIC1, hits give low values 0.975 | locus YLR058C, strain SHM2 (second series), hits give low values 0.998 | locus YLR085C, strain ARP6, hits give low values 1.04 | locus YLR262C, strain YPT6, hits give low values 0.952 | locus YML094W, strain GIM5, hits give low values 1.12 | locus YMR219W, strain ESC1, hits give low values 1.01 | locus YMR263W, strain SAP30, hits give low values 0.994 | locus YMR307W, strain GAS1, hits give low values 1.04 | [3] 0.977 | locus YNL153C, strain GIM3, hits give low values 1.01 | locus YNL298W, strain CLA4 (second series), hits give low values 1.01 | [4] 1.01 | locus YNR030W, strain Alg12, hits give low values 0.999 | [5] 1.03 | locus YPR135W, strain CTF4, hits give low values 1.08

Cc1ccc(=O)n(-c2ccccc2)c1
inactive: [1] 1 | locus YAL040C, strain CLN3, hits give low values 1.01 | locus YCL061C, strain MRC1 (second series), hits give low values 1 | locus YDR363W, strain ESC2, hits give low values 1 | locus YER002W, strain NOP16, hits give low values 0.975 | [2] 1.02 | [3] 0.991 | locus YNL175C, strain NOP13, hits give low values 1 | locus YNL197C, strain WHI3, hits give low values 1.01 | locus YNL224C, strain SQS1, hits give low values 1.01 | [4] 0.998 | locus YOR083W, strain WHI5 (second series), hits give low values 1.01 | [5] 1.02 | locus YPL241C, strain CIN2, hits give low values 1
